Assay results taken from PubChem BioAssay AID1159580 (chemical genetic matrix, 2015).
“And” between values parts separate entries of the source, which are not always exact repeats. Equal values may be shown once. The whole screen tested about 5,500 compounds, of which about 2,000 (36%) were called active. Inconclusive results (about 18%) are left out. Rule as the data show it: active = normalized growth mostly below about 0.91 (no sharp cut-off); inconclusive = no clear call, values can overlap the other calls; inactive = mostly above about 0.92. The list shows a part of the results.

Test: chemical genetic growth profiling, strain panel (AID 1159580);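 also: tested at 20 µM; growth read once vehicle control cultures reached saturation at 30 °C; 1 = growth at the plate median or of vehicle wells; lower values mean less growth of the strain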
Conditions: S. cerevisiae deletion strains, growth OD

Measured: normalized growth

Nc1ccccc1C(=O)CC(N)C(=O)O (stereo not drawn)
inactive: locus YAL021C, strain ccr4, stronger effect = lower value 1.01 | locus YAL026C, strain drs2, stronger effect = lower value 1.01 | locus YAL030W, strain snc1, stronger effect = lower value 0.992 | locus YBL061C, strain skt5, stronger effect = lower value 1 | locus YBR009C, strain hhf1, stronger effect = lower value 1.01 | locus YBR021W, strain FUR4, stronger effect = lower value 1.06 | locus YBR023C, strain chs3, stronger effect = lower value 1 | locus YBR171W, strain sec66, stronger effect = lower value 0.99 | locus YBR229C, strain ROT2, stronger effect = lower value 1.01 | locus YBR231C, strain swc5, stronger effect = lower value 0.97 | locus YBR279W, strain paf1, stronger effect = lower value 1.01 | locus YCL011C, strain gbp2, stronger effect = lower value 1.01 | locus YCL016C, strain dcc1, stronger effect = lower value 1 | locus YCL029C, strain bik1, stronger effect = lower value 0.968 | locus YCL069W, strain vba3, stronger effect = lower value 1.01 | locus YCR088W, strain abp1, stronger effect = lower value 0.989 | locus YDL005C, strain med2, stronger effect = lower value 0.989 | locus YDL035C, strain GPR1, stronger effect = lower value 1.01 | locus YDL040C, strain nat1, stronger effect = lower value 0.989 | locus YDL074C, strain BRE1, stronger effect = lower value 0.968 | locus YDL101C, strain DUN1, stronger effect = lower value 0.995 | locus YDL134C, strain PPH21, stronger effect = lower value 1.07 | locus YDL185W, strain tfp1, stronger effect = lower value 0.947 | locus YDL192W, strain arf1, stronger effect = lower value 0.984 | locus YDR001C, strain nth1, stronger effect = lower value 0.99 | locus YDR069C, strain doa4, stronger effect = lower value 0.984 | locus YDR101C, strain arx1, stronger effect = lower value 0.956 | locus YDR137W, strain rgp1, stronger effect = lower value 0.998 | locus YDR150W, strain NUM1, stronger effect = lower value 0.997 | locus YDR159W, strain sac3, stronger effect = lower value 0.981 | locus YDR162C, strain NBP2, stronger effect = lower value 1.01 | locus YDR195W, strain ref2 0.94 | locus YDR297W, strain sur2, stronger effect = lower value 0.994 | locus YDR318W, strain mcm21, stronger effect = lower value 1.01 | locus YDR334W, strain swr1, stronger effect = lower value 0.99 | locus YDR335W, strain msn5, stronger effect = lower value 1 | locus YDR388W, stronger effect = lower value 0.994 | locus YDR392W, strain spt3, stronger effect = lower value 0.907 | locus YDR502C, strain sam2, stronger effect = lower value 1 | locus YEL003W, strain gim4, stronger effect = lower value 1.01 | locus YEL037C, strain rad23, stronger effect = lower value 1 | locus YEL061C, strain CIN8 (second series), stronger effect = lower value 0.992 | locus YEL061C, strain CIN8, stronger effect = lower value 1 | locus YER015W, strain faa2, stronger effect = lower value 1.01 | locus YER016W, strain bim1, stronger effect = lower value 0.996 | locus YER110C, stronger effect = lower value 0.975 | locus YER111C, strain swi4, stronger effect = lower value 0.998 | locus YER155C, strain BEM2 (second series), stronger effect = lower value 0.939 | locus YER155C, strain BEM2, stronger effect = lower value 0.997 | locus YER167W, strain BCK2, stronger effect = lower value 1.01 | locus YFR010W, strain ubp6, stronger effect = lower value 1.01 | locus YGL078C, strain dbp3, stronger effect = lower value 0.989 | locus YGL086W, strain mad1, stronger effect = lower value 0.954 | locus YGL167C, strain pmr1, stronger effect = lower value 0.997 | locus YGL173C, strain kem1, stronger effect = lower value 1 | locus YGL227W, strain vid30, stronger effect = lower value 0.996 | locus YGL240W, strain doc1, stronger effect = lower value 0.941 | locus YGL248W, strain PDE1, stronger effect = lower value 1.01 | locus YGL253W, strain hxk2, stronger effect = lower value 1.03 | locus YGR078C, strain PAC10, stronger effect = lower value 0.998 | locus YGR135W, strain pre9, stronger effect = lower value 1 | locus YGR229C, strain SMI1, stronger effect = lower value 1.01 | locus YGR252W, strain gcn5, stronger effect = lower value 1.17 | locus YHR013C, strain ard1, stronger effect = lower value 0.998 | locus YHR027C, strain rpn1, stronger effect = lower value 0.984 | locus YHR030C, strain SLT2, stronger effect = lower value 0.989 and 1.03 | locus YHR079C, strain IRE1 (second series), stronger effect = lower value 0.992 | locus YHR079C, strain IRE1, stronger effect = lower value 1.05 | locus YHR094C, strain hxt1, stronger effect = lower value 0.995 | locus YHR129C, strain ARP1, stronger effect = lower value 1.01 | locus YHR142W, strain chs7, stronger effect = lower value 0.995 | locus YHR200W, strain rpn10, stronger effect = lower value 0.995 | locus YIL066C, strain RNR3, stronger effect = lower value 1 | locus YIL073C, strain SPO22, stronger effect = lower value 0.986 | locus YIL125W, strain kgd1, stronger effect = lower value 0.993 | locus YIR030C, strain dcg1, stronger effect = lower value 0.997 | locus YJL092W, strain hpr5, stronger effect = lower value 1.01 | locus YJL095W, strain BCK1 (second series), stronger effect = lower value 0.993 | locus YJL095W, strain BCK1, stronger effect = lower value 0.998 and 1.02 | locus YJL115W, strain asf1, stronger effect = lower value 0.985 | locus YJL129C, strain trk1, stronger effect = lower value 1.03 | locus YJL134W, strain LCB3, stronger effect = lower value 0.991 | locus YJL154C, strain vps35, stronger effect = lower value 0.991 | locus YJL164C, strain tpk1, stronger effect = lower value 1.03 | locus YJL166W, strain qcr8, stronger effect = lower value 0.991 | locus YJL168C, strain set2, stronger effect = lower value 0.985 | locus YJL187C, strain SWE1 (second series), stronger effect = lower value 0.992 | locus YJL187C, strain SWE1, stronger effect = lower value 1.02 | locus YJR043C, strain POL32, stronger effect = lower value 1.01 | locus YJR066W, strain TOR1, stronger effect = lower value 0.952 | locus YJR075W, strain HOC1, stronger effect = lower value 0.995 | locus YKL009W, strain mrt4, stronger effect = lower value 0.964 | locus YKL068W, stronger effect = lower value 0.975 | locus YKL085W, strain MDH1 (second series), stronger effect = lower value 0.983 | locus YKL085W, strain MDH1, stronger effect = lower value 0.983 | locus YKL160W, strain elf1, stronger effect = lower value 1.02 | locus YKL190W, strain CNB1, stronger effect = lower value 1.01 | locus YKR001C, strain vps1, stronger effect = lower value 0.959 | locus YKR026C, strain gcn3, stronger effect = lower value 0.992 | locus YKR091W, strain srl3, stronger effect = lower value 0.991 | locus YLL001W, strain dnm1, stronger effect = lower value 1 | locus YLL026W, stronger effect = lower value 0.994 | locus YLL041C, strain sdh2, stronger effect = lower value 0.998 | locus YLR027C, strain aat2, stronger effect = lower value 1.01 | locus YLR039C, strain RIC1, stronger effect = lower value 0.91 | locus YLR058C, strain SHM2, stronger effect = lower value 1.01 | locus YLR102C, strain apc9, stronger effect = lower value 0.984 | locus YLR113W, strain HOG1, stronger effect = lower value 1.02 | locus YLR221C, strain rsa3, stronger effect = lower value 0.987 | locus YLR258W, strain gsy2, stronger effect = lower value 1.01 | locus YLR262C, strain YPT6 (second series), stronger effect = lower value 1 | locus YLR262C, strain YPT6, stronger effect = lower value 0.896 | locus YLR268W, strain sec22, stronger effect = lower value 0.957 | locus YLR320W, strain mms22, stronger effect = lower value 0.983 | locus YLR330W, strain CHS5, stronger effect = lower value 0.989 | locus YLR342W, strain FKS1 (second series), stronger effect = lower value 1.02 | locus YLR342W, strain FKS1, stronger effect = lower value 0.992 | locus YLR357W, strain rsc2, stronger effect = lower value 0.984 | locus YLR370C, strain arc18, stronger effect = lower value 0.992 | locus YLR371W, strain rom2, stronger effect = lower value 0.984 | locus YLR384C, strain iki3, stronger effect = lower value 0.972 | locus YLR418C, strain cdc73, stronger effect = lower value 1.06 | locus YML016C, strain PPZ1, stronger effect = lower value 0.989 | locus YML032C, strain rad52, stronger effect = lower value 1.02 | locus YML120C, strain ndi1, stronger effect = lower value 1 | locus YML124C, strain tub3, stronger effect = lower value 0.994 | locus YMR058W, strain fet3, stronger effect = lower value 1 | locus YMR078C, strain ctf18, stronger effect = lower value 0.98 | locus YMR125W, strain sto1, stronger effect = lower value 1.02 | locus YMR129W, stronger effect = lower value 1 | locus YMR205C, strain PFK2, stronger effect = lower value 1.02 | locus YMR223W, strain ubp8, stronger effect = lower value 0.995 | locus YMR231W, strain pep5, stronger effect = lower value 0.996 | locus YMR263W, strain SAP30, stronger effect = lower value 0.995 | locus YMR307W, strain GAS1, stronger effect = lower value 1.16 | locus YNL067W, strain RPL9B, stronger effect = lower value 0.998 | locus YNL071W, strain lat1, stronger effect = lower value 1 | locus YNL153C, strain GIM3, stronger effect = lower value 0.988 | locus YNL183C, strain NPR1, stronger effect = lower value 0.965 | locus YNL209W, strain ssb2, stronger effect = lower value 1 | locus YNL233W, strain BNI4, stronger effect = lower value 0.993 | locus YNL248C, strain rpa49, stronger effect = lower value 0.914 | locus YNL250W, strain rad50, stronger effect = lower value 0.935 | locus YNL271C, strain bni1, stronger effect = lower value 0.984 | locus YNL298W, strain CLA4, stronger effect = lower value 0.991 | locus YNL307C, strain MCK1, stronger effect = lower value 0.982 | locus YNL322C, strain KRE1 (second series), stronger effect = lower value 1 | locus YNR049C, strain mso1, stronger effect = lower value 1.02 | locus YNR052C, strain pop2, stronger effect = lower value 1.02 | locus YOL006C, strain TOP1, stronger effect = lower value 0.831 | locus YOL012C, strain htz1 0.879 | locus YOL147C, strain pex11, stronger effect = lower value 0.991 | locus YOR001W, strain rrp6, stronger effect = lower value 0.972 | locus YOR061W, strain CKA2, stronger effect = lower value 0.992 | locus YOR069W, strain VPS5, stronger effect = lower value 0.993 | locus YOR070C, strain gyp1, stronger effect = lower value 1 | locus YOR080W, strain dia2, stronger effect = lower value 1 | locus YOR083W, strain WHI5, stronger effect = lower value 1.02 | locus YOR106W, strain vam3, stronger effect = lower value 1.02 | locus YOR136W, strain idh2, stronger effect = lower value 0.972 | locus YOR144C, strain elg1, stronger effect = lower value 0.996 | locus YOR184W, strain ser1, stronger effect = lower value 0.978 | locus YOR231W, strain MKK1, stronger effect = lower value 1.04 | locus YOR265W, strain rbl2, stronger effect = lower value 1 | locus YOR270C, strain vph1, stronger effect = lower value 1.04 | locus YOR290C, strain snf2, stronger effect = lower value 0.994 | locus YOR316C, strain cot1, stronger effect = lower value 0.994 | locus YPL051W, strain arl3, stronger effect = lower value 1 | locus YPL078C, strain atp4, stronger effect = lower value 1.01 | locus YPL106C, strain sse1, stronger effect = lower value 0.966 | locus YPL240C, strain hsp82, stronger effect = lower value 0.992 | locus YPL241C, strain CIN2, stronger effect = lower value 1.01 | locus YPL256C, strain CLN2, stronger effect = lower value 1.04 | locus YPR119W, strain clb2, stronger effect = lower value 0.985 | locus YPR141C, strain kar3, stronger effect = lower value 0.992 | locus YPR163C, strain tif3, stronger effect = lower value 0.986 | locus YPR167C, strain met16, stronger effect = lower value 0.996 | strain wtn01, stronger effect = lower value 0.94
